{"source": "the supplement of paper PMC12632987", "binders": {"B1": {"name": "usp_38_diff_out_5_164_609 (protein)", "chain": "MVEEKLKEMEEIRDETIEKLDELLEEAKKNPEKLEEIKKEINELTEEAIDKMNELTTEALEADPERAEEILKHYDELMTELLTHKKEVLEEIEKLKKEKE"}, "B2": {"name": "usp_38_diff_out_9_42_629 (protein)", "chain": "RKELEERLLELIRETGEVLREAEEVLRELREVDPEAARRFRREVAELLDKIDDKLLKAQRLLLQDESKYPEAQAALDEAERLVEELRRLAEEWRRRLKER"}, "B3": {"name": "usp_38_diff_out_5_164_608 (protein)", "chain": "GVEEALEELRKIREELEKKLKELLEKAKENPEKLEEYKKEITKAMDEAIDKMNEITTRALEAHPERAEEILREYDEEVTKMLKEYNEVMEKLKKLEEEYK"}, "B4": {"name": "usp_38_diff_out_5_164_612 (protein)", "chain": "AVEAIRAEFEAAADAALAELKALLAEAKADPSKVEEKLKEAEAVLDELLDLLVEATERVAEEDPSQVEAFLREADARLEELLGIIAEIRELARKVREAKA"}, "B5": {"name": "usp_38_diff_out_5_164_610 (protein)", "chain": "GVEELLKEMEEIKKETLEKLDKLLEEAKKNPEKLDEYKKEINELTNEAIDKMNELTTEALELDPERAEEILRHYDEIMTELLTHKQKVLDEIEKLKKEKE"}, "B6": {"name": "usp_38_diff_out_9_42_625 (protein)", "chain": "MKELEEKREETLKLIAEAGRYVDEVIERLAKLDPELARELRREAAEAHDKIVELTQEANKYYLAGEETKEEFLAKLDEIKKIVDELRKRAEELLAAAEAA"}, "B7": {"name": "usp_38_diff_out_5_91_621 (protein)", "chain": "EERRKELIKLAEEAAKLLEKAAELLEKGEDYTEAIKKAIELYKKLAEELKGGGPRERRLSLTAAGAAIALEELPKYSKELQIAMLKELADVTKELAEELK"}, "B8": {"name": "usp_38_diff_out_5_91_617 (protein)", "chain": "EEERRRLIELAEEAAELLKKAAELLEKGEDYTEAVKKAIELLKELAKLLAGGDSRERRLSLTAAGMAEALEELDKYPKELQIAMLKAMADVAKEMAEQLR"}, "B9": {"name": "usp_38_diff_out_5_91_623 (protein)", "chain": "AERREEAVRLAKEAAEYLKKAAELLEAGEDYTEEIKRAREALTRAAELLAKGNAREQRLALTAAGMAEALDELPRYSKELQIAMLKELADVAKELAEQLA"}, "B10": {"name": "usp_38_diff_out_5_91_615 (protein)", "chain": "EERRKELIKKAKEAAKKLKEAAELLEKGEDYTKEIEEAIKLYKELAEALAGGNARERRLSLTAAGAAIALEKLDEYPKELQIAMLKAHAEVTKQMAEELE"}, "B11": {"name": "usp_38_diff_out_5_80_613 (protein)", "chain": "SLLEEARRLAEEALKAEDLETFEELLKQLVETVRRAAEEALERGTLDETVRELSGILLELDKEVRKSSNKEKKKLAKEYLNQAVDVLAAAELRALEREAA"}, "B12": {"name": "usp_38_diff_out_5_164_607 (protein)", "chain": "GVEEALKELEKTAEELKKKLKELLEEAKKNPEKLDEYKKKITEAVNEAIDKINEITTKALEAHPEQADEILRHYDEVVTEMLTEYNAALEELEKLKKEAA"}, "B13": {"name": "usp_38_diff_out_5_164_611 (protein)", "chain": "EVERIREEFEARADATLAALRALLAQARADPATARAALAQAEALVDDLADFYVEAVEEVNEADPSKVEEFLREASRRLEELSALVAELRALARAQAEAEA"}, "B14": {"name": "usp_38_diff_out_5_91_618 (protein)", "chain": "AEARAEQIRLAEEAARLLEEAARRLEAGEDYTADVERAIALFRELAAALAGGDARQRRLSLTAAGLALALEELPRYSRELQIAMLRAHADVARAMAEELR"}, "B15": {"name": "usp_38_diff_out_5_91_622 (protein)", "chain": "EETRKEAVKLAKEAAEALKKAAELLEKGEDYTEELKKAYEALTKLAELLAKGDAREQRLALTAAGIAEALKELPRYPKELQIAMLKELADVAKELAEQLE"}, "B16": {"name": "usp_38_diff_out_5_91_616 (protein)", "chain": "EEERKKIIEKAEELARLLKEAAELLEKGEDYTENIKRAIKLAEELAKALAGGDARERRLSLTFAGLAEALKEIENYPKELQIAMLKAHADVAEEAAELLK"}, "B17": {"name": "usp_38_diff_out_5_91_614 (protein)", "chain": "EERRKKLIEKAEEAAKKLEEAAKRLEAGEDYTKDIEEAIELYREIAAALADGDARERRLSLTAAGMALALEKLGEYPKDLQIAMLKAHADVAKEMAEQLK"}, "B18": {"name": "usp_38_diff_out_5_164_606 (protein)", "chain": "MVEEALKRMEEIAKELEAKLKALLAEAKKNPAKLAEYEKQITDATNEALDELNEITTKALEANPEKADEILEHYDRVVTRMLTAYNAAKAELAALKKEAA"}, "B19": {"name": "usp_38_diff_out_9_172_624 (protein)", "chain": "DLESKRFKIQWLLADAIDLLQKIAKKADEENKKKLIEAAMLLLKASQLVVEGGDKEEILKLLEEAKKLVKELAKKDPKNKKELEEAIKLIEEAIKLVKEL"}}, "data": [{"target": "T1, USP38, Q8NB14", "T1 chain": "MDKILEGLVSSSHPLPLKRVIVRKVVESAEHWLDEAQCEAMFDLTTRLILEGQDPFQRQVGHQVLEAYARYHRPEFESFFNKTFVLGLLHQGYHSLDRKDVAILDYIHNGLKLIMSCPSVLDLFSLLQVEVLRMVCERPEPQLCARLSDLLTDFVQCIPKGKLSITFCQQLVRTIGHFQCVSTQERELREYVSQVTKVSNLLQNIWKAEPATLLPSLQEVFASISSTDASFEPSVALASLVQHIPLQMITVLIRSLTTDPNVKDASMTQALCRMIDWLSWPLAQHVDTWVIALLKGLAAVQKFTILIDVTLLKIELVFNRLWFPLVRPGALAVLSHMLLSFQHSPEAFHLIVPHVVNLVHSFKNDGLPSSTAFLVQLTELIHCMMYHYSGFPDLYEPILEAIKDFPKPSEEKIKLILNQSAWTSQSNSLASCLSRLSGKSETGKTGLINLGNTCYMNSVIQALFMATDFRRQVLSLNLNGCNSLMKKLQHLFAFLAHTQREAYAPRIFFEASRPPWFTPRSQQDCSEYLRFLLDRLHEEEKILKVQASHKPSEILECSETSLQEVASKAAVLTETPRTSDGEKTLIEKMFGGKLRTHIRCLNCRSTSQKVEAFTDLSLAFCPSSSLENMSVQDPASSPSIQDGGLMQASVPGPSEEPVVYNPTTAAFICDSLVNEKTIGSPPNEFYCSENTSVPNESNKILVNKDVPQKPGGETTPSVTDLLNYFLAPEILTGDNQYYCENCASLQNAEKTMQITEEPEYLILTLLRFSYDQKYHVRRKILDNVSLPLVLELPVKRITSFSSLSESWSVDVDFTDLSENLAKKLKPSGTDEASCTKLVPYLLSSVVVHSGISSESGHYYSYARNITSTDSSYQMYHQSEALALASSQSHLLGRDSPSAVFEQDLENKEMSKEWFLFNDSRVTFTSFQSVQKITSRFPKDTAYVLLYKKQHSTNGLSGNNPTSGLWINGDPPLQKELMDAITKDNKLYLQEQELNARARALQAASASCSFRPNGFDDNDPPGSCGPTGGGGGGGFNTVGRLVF", "assay": "median log2 fold change of GCK-ALFA target abundance (FLAG IP / Myc IP barcode read proportion) (log2 ratio); each designed protein is fused to an ALFA-tag nanobody in HEK293 cells to bring the named protein to FLAG-tagged glucokinase (GCK); Myc marks an untargeted standard; higher = target protein stabilised (more abundant)", "conditions": "target protein: 3xFLAG-MCP-GCK-ALFA reporter; HEK293 landing pad (RPLP)", "summary_of_the_method": "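Sequencing of reverse-transcribed, amplified circular RNA barcodes from anti-FLAG and anti-Myc immunoprecipitates provided the readout for an ALFA-nanobody-fused binder library recombined into HEK293 landing-pad cells. Those cells were induced with 2 μg mL^−1 doxycycline, transfected with a plasmid expressing a FLAG-tagged target and a Myc-tagged standard, and lysed after 48 h. Target abundance is the per-binder median log2 ratio of FLAG to Myc barcode read proportions. Only barcodes at a proportion of ≥10^−7 in both replicates and binders with ≥3 barcodes per replicate were kept, with a 10^−6 pseudocount added before the two replicates were pooled.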", "values": [{"binder": "B1", "median log2 fold change": 0.206}, {"binder": "B2", "median log2 fold change": -0.63}, {"binder": "B3", "median log2 fold change": 0.0441}, {"binder": "B4", "median log2 fold change": -0.239}, {"binder": "B5", "median log2 fold change": -0.17}, {"binder": "B6", "median log2 fold change": 0.146}, {"binder": "B7", "median log2 fold change": 0.214}, {"binder": "B8", "median log2 fold change": 0.486}, {"binder": "B9", "median log2 fold change": 0.1}, {"binder": "B10", "median log2 fold change": 0.0701}, {"binder": "B11", "median log2 fold change": -0.169}, {"binder": "B12", "median log2 fold change": -0.164}, {"binder": "B13", "median log2 fold change": -0.198}, {"binder": "B14", "median log2 fold change": 0.0905}, {"binder": "B15", "median log2 fold change": 0.0965}, {"binder": "B16", "median log2 fold change": 0.153}, {"binder": "B17", "median log2 fold change": 0.105}, {"binder": "B18", "median log2 fold change": -0.164}, {"binder": "B19", "median log2 fold change": -0.076}]}]}
